This is a sample that favours compounds with a hit; in the whole collection about 18% have one here.
DT40 TDP1 CPT = growth inhibition of DT40 Tdp1-/-;hTDP1 cells with camptothecin (screen for TDP1 inhibitors) | Potency, µM (doses to about 46.2 µM), most hits filed as inhibitors | chicken DT40 Tdp1-/-;hTDP1 cells + 20 nM CPT, ATP luminescence, 48 h | 420,000 compounds, 12% hits; note: nearly all actives have a fitted effect of over 55% in size
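Chicken DT40 Tdp1-/- cells stably complemented with human TDP1 were seeded at 400 cells/well in medium containing 20 nM camptothecin, exposed to pin-transferred compounds, and grown at 37 °C for at least 48 hr. Viability was read as ATP luminescence.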
RORg inh = blocks mouse ROR gamma transcriptional activity; P51450; Potency, µM (titrated, usually from 53.6 µM), actives largely listed as inhibitors; Drosophila S2 Gal4-RORgamma UAS-luciferase reporter, 20 h; 310,000 compounds, 5.4% hits; note: nearly all actives have a fitted effect of over 60% in size
Target sequence (P51450 whole entry, looked up, the tested form may be a part): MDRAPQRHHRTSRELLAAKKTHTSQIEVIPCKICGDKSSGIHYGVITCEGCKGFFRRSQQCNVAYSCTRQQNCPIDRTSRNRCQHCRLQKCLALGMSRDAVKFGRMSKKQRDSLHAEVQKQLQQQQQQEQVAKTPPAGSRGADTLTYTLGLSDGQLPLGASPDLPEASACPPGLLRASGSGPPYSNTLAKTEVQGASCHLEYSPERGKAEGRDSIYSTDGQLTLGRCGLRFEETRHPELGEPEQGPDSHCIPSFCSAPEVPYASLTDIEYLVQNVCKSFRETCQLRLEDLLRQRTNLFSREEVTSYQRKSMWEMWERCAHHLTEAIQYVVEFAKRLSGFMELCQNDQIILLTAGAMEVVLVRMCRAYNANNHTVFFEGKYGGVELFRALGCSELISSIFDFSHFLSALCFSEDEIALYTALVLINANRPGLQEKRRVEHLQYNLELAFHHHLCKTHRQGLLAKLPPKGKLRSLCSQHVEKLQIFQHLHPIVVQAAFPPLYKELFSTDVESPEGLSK
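Compounds are pin-transferred onto Drosophila Schneider cells expressing a copper-inducible Gal4–ROR gamma transactivation domain fusion. After 1 hr, copper sulfate is added to 700 uM final; luciferase is read 20 hr later.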
IL-1B inflam inh = inhibitors of inflammasome signaling (IL-1 beta secretion) | activity change, % at 57.5 µM | 360,000 compounds, 4.7% hits | THP-1 LPS/ATP IL-1B secretion, AlphaLISA, 16 h; hits give low values; in the data active = activity change below about -50%; inconclusive = mostly about -30% to -49%
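Secreted IL-1B measured by AlphaLISA bead assay after 16 h compound exposure of THP-1 cells; compounds (final up to 57.5 uM) added 1 h before LPS (250 ng/mL) and ATP (1.25 mM) stimulation; lower signal means less secretion.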
LDHA inh = inhibitors of human lactate dehydrogenase A; purified LDHA, NADH/diaphorase-resazurin fluorescence; hits give low values; activity change, % (values are at about 110 or 230 µM); 480,000 compounds, 0.15% hits; AID 1347041; in the data active = activity change below about -30%; inconclusive = mostly about -25% to -30%
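Enzyme activity of human lactate dehydrogenase 5 (2 nM; 0.06 mM NADH, 0.2 mM pyruvate, 5 min, RT) is measured via a resazurin/diaphorase fluorescence readout of residual NADH.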
DT40 TDP1 no CPT = qHTS for Inhibitors of human tyrosyl-DNA phosphodiesterase 1 (TDP1): qHTS in cells in absence of CPT; DT40 Tdp1-/- hTDP1 cells, no CPT, ATP luminescence, 48 h; Potency, µM (top dose mostly 46.2 µM), usual class: inhibitors; 420,000 compounds, 15% hits; AID 686978, 2013; note: nearly all actives have a fitted effect of over 55% in size
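No-CPT arm: Tdp1-/-;hTDP1 DT40 cells (400/well) plus compounds, incubated ≥48 hr at 37 °C. Readout CellTiter-Glo luminescence.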
VP16 counter = counter-screen for ROR gamma inhibitors: Gal4-VP16 reporter. Potency, µM (top dose mostly 53.6 µM), hits mostly inhibitors. AID 2546. Drosophila S2 Gal4-VP16 UAS-luciferase, luminescence, 20 h. 310,000 compounds, 3.5% hits;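 note: Gal4-VP16 expression switched on by copper sulfate through the metallothionein promoter; nearly all actives have a fitted effect of over 50% in size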
Hits are given with their value; n = inactive; u = inconclusive; x = not tested or not shown; [ ] = another dose, or the depositor's remark. Unless noted, calls come from the whole dose curve; as a rule, active = well fitted curve in the direction sought with a large enough effect; inconclusive = small, poorly fitted or top-dose-only effect, or another doubt; inactive = no such curve, though single readings can be large; an effect the other way counts as inactive or inconclusive.

SMILES | DT40 TDP1 CPT | RORg inh | IL-1B inflam inh | LDHA inh | DT40 TDP1 no CPT | VP16 counter
COC(=O)N[C@@H]1C[C@H]2[C@@H]3CC[C@H]4C[C@@H](OC)CC[C@]4(C)[C@H]3CC[C@]12C | u | x | n | n | u | x
Cc1ccc2oc(C(=O)NCc3ccncc3)cc(=O)c2c1 | x | x | x | n | x | x
c1csc(-c2nc(N3CCN(Cc4ccc5c(c4)OCCO5)CC3)c3ccccc3n2)c1 | u | x | x | n | u | x
Cc1cc(OCC(=O)N2CCC(c3nc4ccccc4o3)CC2)ccc1C(C)C | x | x | x | n | x | x
COc1ccc2cc(C(=O)N3CCN(c4cccc(C)c4C)CC3)c(C)nc2c1 | x | x | x | n | x | x
COc1ccc([C@H]2CC(=O)C=C(c3ccc(-c4ccccc4)cc3)C2)cc1OC | n | x | n | n | n | x
CCOC(=O)c1cnn(-c2cccc(Cl)c2)c1C1CCN(C(=O)OC(C)(C)C)CC1 | 23µM | x | x | n | u | x
Cc1ncsc1C(=O)/C=C/c1cccs1 | x | x | x | n | x | x
CCOc1ccc(NC(=O)Cn2c(=O)n(Cc3ccc4c(c3)OCO4)c(=O)c3ccc(C(=O)NC4CCCCC4)cc32)cc1 | 2.59µM | x | x | n | 4.61µM | x
Cc1cc(Cl)cc2c1NC(=O)[C@]21[C@@H]2C(=O)N(Cc3ccccc3)C(=O)[C@@H]2[C@@H]2CCCN21 | n | n | n | n | u | n
C#Cc1ccc([C@H]2C=C(C(=O)NCc3nc4ccccc4[nH]3)O[C@@H](OCC)[C@@H]2CCCO)cc1 | u | x | u | n | u | x
COc1ccc(C(CC(=O)O)NC(=O)c2ccc(C(C)(C)C)cc2)cc1 (stereo unspecified) | x | x | x | n | x | x
Cc1cccc(-n2ccnc2SCC(=O)Nc2nnc(C)s2)c1 | u | n | n | n | 15µM | n
Cc1ccc(-n2nnnc2SCc2nc3sc(C)c(C)c3c(=O)[nH]2)cc1 | u | 11.2µM | n | n | u | u
c1coc(CNc2nc(N3CCCCC3)nc3ccccc23)c1 | 26µM | n | -58 | n | 18µM | u
CC(C)NC(=O)NC(=O)COC(=O)c1c2c(nc3ccccc13)CCC2 | 9.2µM | n | u | n | 13µM | n
CC1CCN(S(=O)(=O)c2cn(CC(=O)N3CCN(c4cccc(C(F)(F)F)c4)CC3)cn2)CC1 | 14.6µM | u | n | n | u | n
C[C@@H](C(=O)N1CCN(C(=O)OC(C)(C)C)CC1)n1cc(-c2cn([C@@H](C)C(=O)N3CCN(C(=O)OC(C)(C)C)CC3)nn2)nn1 | x | n | x | x | x | n
CCn1cc2nc(SCc3cc(C)ccc3C)n(Cc3ccc(Cl)cc3)c(=O)c2n1 | u | x | x | n | u | x
NC(=O)CN1CCN(c2ccccc2F)CC1 | n | n | n | n | n | n
COc1cccc(O)c1O | 3.7µM | u | x | x | 4.6µM | u
COc1ccc(NC(=O)N(Cc2nnc3n2CCCCC3)c2ccc3c(c2)OCO3)cc1 | x | x | x | n | x | x
CCOC(=O)c1cccc(NC(=O)c2cncc(Br)c2)c1 | n | u | n | n | n | n
Cn1ccnc1C(=O)c1cccc(NC(=O)C(=O)NCCO)c1 | x | x | x | n | x | x
COc1ccc(Nc2ccc3nnc(-c4ccccc4Cl)n3n2)cc1 | x | x | x | n | x | x
SMILES | DT40 TDP1 CPT | RORg inh | IL-1B inflam inh | LDHA inh | DT40 TDP1 no CPT | VP16 counter
COc1cc(C(=S)N2CCOCC2)ccc1OS(=O)(=O)c1ccc(NC(C)=O)cc1 | 18µM | n | n | n | 9.2µM | n
CCNCc1cc(Cl)c(OCc2ccccc2)c(OCC)c1 | u | n | -93 | n | u | n
COc1ccc(C(C(=O)Nc2ccc(F)cc2)N(C(=O)Cn2nnc3ccccc32)C2CC2)cc1 (stereo unspecified) | n | n | -71.7 | n | u | n
C=CCSC1=N/C(=C\C=C\c2ccc(OC)cc2)C(=O)S1 | x | x | x | n | x | x
Nc1c(N=Nc2ccccc2F)c(=O)[nH]n1-c1ccccc1 | n | n | n | n | n | n
O=C(CCc1ncc(-c2ccc(Cl)cc2)o1)NC1CCCC1 | x | x | x | n | x | x
Cc1ccc(Oc2ccc(/C=N/O)cn2)cc1 | 23µM | n | n | n | 16µM | n
O=C(COc1ccccc1)N(Cc1cccnc1)c1nc2ccc(Cl)cc2s1 | n | x | x | n | n | x
Cc1ccc(NC2=C(N3CCOCC3)C(=O)c3ccccc3C2=O)cc1 | 21µM | u | -100 | n | 26µM | n[0.365 µM]
O=C(/C=C(\c1ccc(Cl)cc1)n1cncn1)c1ccc(Cl)cc1 | u | n | -57.3 | n | 16.4µM | n
COc1ccc(NC(=O)c2cc(-c3ccc(C)o3)nc3ccccc23)c(OC)c1 | u | x | n | n | 11.6µM | x
COc1ccc(-n2c(=O)c3ccccc3c3ccccc3c2=O)c(OC)c1 | n | n | n | n | n | n
O=C(NC(=S)N1CCCCCC1)c1cccc([N+](=O)[O-])c1 | u | x | n | n | 16.4µM | x
NNC(=S)NCc1ccco1 | n | 7.1µM | n | n | n | u
CC(=O)c1ccc(N2CCN(S(=O)(=O)c3ccc4c(c3)CC(C)N4C(C)=O)CC2)cc1 (stereo unspecified) | 23.1µM | u | n | n | 7.31µM | u
COc1ccc(OC)c(-c2oc3ccccc3c(=O)c2O)c1 | n | 7.1µM | n | n | u | n
COc1ccc(/C=C2\SC(=S)N(CCCC(=O)Nc3cccc(C(=O)O)c3)C2=O)cc1OC | n | n | n | n | n | n
CC1CCc2cc(F)ccc2N1C(=S)NC1CC1 (stereo unspecified) | x | x | x | n | x | x
CCCOc1ccc(C(=O)NNC(=S)NC(=O)c2cccs2)cc1 | 23µM | 8.9µM | n | n | 18µM | 7.9µM
Cc1cc2c(c(=O)n1Cc1cccnc1)C(c1cccs1)C(C#N)=C(N)O2 (stereo unspecified) | n | n | n | n | u | n
Cc1ccc(Oc2ccc(NC(=O)Cn3cnnc3C#N)cc2)cc1 | x | x | x | n | x | x
CCCC(C)NC(=O)COc1cc2oc(=O)cc(-c3ccccc3)c2cc1Cl (stereo unspecified) | x | x | x | n | x | x
Cc1ccc(NC(=S)NNC(C)(C)C)cc1 | n | u | x | n | n | 0.25µM
N#C/C(=C\c1cc([N+](=O)[O-])c(N2CCOCC2)cc1N1CCOCC1)c1nc2ccccc2[nH]1 | u | u | u | n | 23µM | n
COc1cc(/C=C(\C#N)c2nc3ccccc3[nH]2)ccc1Oc1ccc([N+](=O)[O-])cn1 | 12µM | n | u | n | 21µM | n
SMILES | DT40 TDP1 CPT | RORg inh | IL-1B inflam inh | LDHA inh | DT40 TDP1 no CPT | VP16 counter
CCN(C(=O)c1occc1C)C1CC1 | x | x | x | n | x | x
COC(=O)c1ccccc1-c1cc(C)cc2c1OC(CNC(=O)c1cnc(C)cn1)C2 (stereo unspecified) | n[9.04 µM] | x | x | x | 18µM | x
CCCOC(=O)c1ccc(Nc2nc3ccccc3nc2NS(=O)(=O)c2ccc(OC)cc2)cc1 | x | x | x | n | x | x
O=C(O)CCc1ccc(S(=O)(=O)Nc2ccc3c(c2)CCC3)cc1 | x | x | x | n | x | x
CC(C)c1nc(NCC2CCCO2)c(C#N)c2c1CCCC2 (stereo unspecified) | x | x | x | n | x | x
O=C(COc1ccc(F)cc1Br)N1CCN(S(=O)(=O)/C=C/c2ccccc2)CC1 | u | n | -50 | n | u | n
Brc1cc2c(cc1/C=N/Nc1nc(N3CCCC3)nc(N3CCOCC3)n1)OCO2 | 25.9µM | n | u | n | 16.4µM | n
O=C(CCNc1cc(Cl)cc(Cl)c1)c1ccco1 | 13µM | n | n | n | 13µM | n
Cn1ncc(S(=O)(=O)Cc2ccccc2)c(Cl)c1=O | 1.5µM | n | x | n | 3.3µM | n
